Assay results from the supplement of paper PMC10849652.
The full data set covers some 7,900 targets. This sample favours those with a hit. About 0.6% of all pairs of compound and target were hits. Values without a mark were called inactive.

Key:
Assay in all cases: log2 fold change, soluble protein after heating vs DMSO (PISA); higher = thermal stabilisation; K562 cells, 10 uM, 30 min; active = over 0.2 and 3.5 SD of the protein, either way, in both replicates (recomputed)
ibrutinib = compound: C=CC(=O)N1CCC[C@@H](n2nc(-c3ccc(Oc4ccccc4)cc3)c3c(N)ncnc32)C1 [ibrutinib]
In short: (§1)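 K562 cells at 2×10^6 cells/mL were given 10 μM compound for 30 min. Aliquots then went through 3 min of heating across 48°C-58°C, were pooled, and were extracted in PBS with 0.5% NP-40 at 4°C, and the supernatant after 21,000xg for 90 min was quantified by TMTpro 16plex LC-MS/MS with channel sums equalised. Thermal stability relative to control samples, from duplicates, is given as log2 fold change.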

[1] = compound: CC(=O)c1cnc2ccc(-c3cc(Cl)c(O)c(Cl)c3)nc2c1N[C@H]1CC[C@H](CN(C)C)CC1
In short: as §1

[2] = compound: CC(C)(O)CC(=O)NCCn1ccc2ncnc(Nc3ccc(Oc4cccc(C(F)(F)F)c4)c(Cl)c3)c21
In short: as §1

[3] = compound: CC(C)C1=C2N=C(C=C(N2N=C1)NCC3=CC=CC=C3)NCCCCCCN
In short: as §1

[4] = compound: CC1=C(C(CC(=O)N1)C2=CC=C(C=C2)C(F)(F)F)C(=O)NC3=C(C=C4C(=C3)C=NN4)F
In short: as §1

[5] = compound: CC1=C(C2=C(C=C1)C(=O)C3=CC=CC=C3N2CCCN)C
In short: as §1

ralimetinib = compound: CC(C)(C)Cn1c(N)nc2ccc(-c3[nH]c(C(C)(C)C)nc3-c3ccc(F)cc3)nc21 [ralimetinib]
In short: as §1

[6] = compound: CC(C)C[C@@H](C=O)NC(=O)[C@H](CC(C)C)NC(=O)[C@H](CC(C)C)NC(=O)OCc1ccccc1
In short: as §1

IRAK-1-4 Inhibitor I = compound: C1COCCN1CCN2C3=CC=CC=C3N=C2NC(=O)C4=CC(=CC=C4)[N+](=O)[O-] [IRAK-1-4 Inhibitor I]
In short: as §1

pinometostat = compound: CC(C)N(C[C@H]1O[C@@H](n2cnc3c(N)ncnc32)[C@H](O)[C@@H]1O)[C@H]1C[C@@H](CCc2nc3cc(C(C)(C)C)ccc3[nH]2)C1 [pinometostat]
In short: as §1

UniProt P35612, sequence (P35612 whole entry, looked up): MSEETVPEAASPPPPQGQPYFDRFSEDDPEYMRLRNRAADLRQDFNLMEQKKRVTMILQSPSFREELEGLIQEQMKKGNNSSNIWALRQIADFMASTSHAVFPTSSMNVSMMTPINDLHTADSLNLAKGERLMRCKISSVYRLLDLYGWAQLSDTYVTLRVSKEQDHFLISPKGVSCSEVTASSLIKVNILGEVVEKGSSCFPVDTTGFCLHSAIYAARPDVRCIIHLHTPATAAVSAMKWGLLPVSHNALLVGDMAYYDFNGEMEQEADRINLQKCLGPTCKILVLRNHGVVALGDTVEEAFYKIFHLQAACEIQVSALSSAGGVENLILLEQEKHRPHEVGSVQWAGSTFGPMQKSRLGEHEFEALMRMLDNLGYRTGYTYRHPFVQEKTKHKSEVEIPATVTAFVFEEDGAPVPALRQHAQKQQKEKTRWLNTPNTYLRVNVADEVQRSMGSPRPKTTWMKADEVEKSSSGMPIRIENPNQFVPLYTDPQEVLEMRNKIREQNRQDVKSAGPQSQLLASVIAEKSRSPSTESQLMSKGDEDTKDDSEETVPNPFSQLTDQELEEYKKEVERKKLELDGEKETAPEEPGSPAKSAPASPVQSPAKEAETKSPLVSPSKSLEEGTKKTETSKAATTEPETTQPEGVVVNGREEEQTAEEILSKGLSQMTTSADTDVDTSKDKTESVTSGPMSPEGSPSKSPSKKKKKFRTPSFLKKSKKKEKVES
UniProt Q8N5I2, sequence (Q8N5I2 whole entry, looked up): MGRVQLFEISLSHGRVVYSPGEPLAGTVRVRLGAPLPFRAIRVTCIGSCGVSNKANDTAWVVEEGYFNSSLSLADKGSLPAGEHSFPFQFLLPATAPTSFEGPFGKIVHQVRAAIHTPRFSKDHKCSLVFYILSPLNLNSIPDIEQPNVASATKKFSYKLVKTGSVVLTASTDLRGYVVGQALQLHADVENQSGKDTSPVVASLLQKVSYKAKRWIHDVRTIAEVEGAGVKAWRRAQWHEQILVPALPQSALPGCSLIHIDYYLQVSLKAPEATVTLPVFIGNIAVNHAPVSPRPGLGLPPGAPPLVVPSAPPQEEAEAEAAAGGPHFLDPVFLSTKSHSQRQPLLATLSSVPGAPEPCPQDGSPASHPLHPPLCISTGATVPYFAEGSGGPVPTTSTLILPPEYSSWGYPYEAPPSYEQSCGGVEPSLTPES
UniProt P15056, sequence (P15056 whole entry, looked up): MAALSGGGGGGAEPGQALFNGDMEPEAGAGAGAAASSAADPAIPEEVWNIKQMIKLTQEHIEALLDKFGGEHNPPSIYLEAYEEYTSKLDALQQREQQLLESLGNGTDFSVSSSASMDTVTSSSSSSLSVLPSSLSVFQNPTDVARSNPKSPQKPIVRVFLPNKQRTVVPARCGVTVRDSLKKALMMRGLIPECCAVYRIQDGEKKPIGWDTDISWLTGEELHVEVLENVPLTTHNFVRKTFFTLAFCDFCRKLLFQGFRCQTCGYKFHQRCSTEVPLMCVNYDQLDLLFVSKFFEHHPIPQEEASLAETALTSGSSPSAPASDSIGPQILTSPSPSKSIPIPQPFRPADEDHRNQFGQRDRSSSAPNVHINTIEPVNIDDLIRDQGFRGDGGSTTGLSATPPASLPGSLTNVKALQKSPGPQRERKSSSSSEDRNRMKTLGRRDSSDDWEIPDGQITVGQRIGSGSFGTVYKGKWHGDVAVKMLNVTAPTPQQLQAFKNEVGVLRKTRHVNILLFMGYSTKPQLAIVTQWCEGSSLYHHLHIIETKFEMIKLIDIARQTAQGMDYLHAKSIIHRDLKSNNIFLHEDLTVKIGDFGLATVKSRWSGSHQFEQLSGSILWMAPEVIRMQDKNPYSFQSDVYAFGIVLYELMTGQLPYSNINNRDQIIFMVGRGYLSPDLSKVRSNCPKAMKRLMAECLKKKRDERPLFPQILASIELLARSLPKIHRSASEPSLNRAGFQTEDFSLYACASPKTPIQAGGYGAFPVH
UniProt Q9UNK9, sequence (Q9UNK9 whole entry, looked up): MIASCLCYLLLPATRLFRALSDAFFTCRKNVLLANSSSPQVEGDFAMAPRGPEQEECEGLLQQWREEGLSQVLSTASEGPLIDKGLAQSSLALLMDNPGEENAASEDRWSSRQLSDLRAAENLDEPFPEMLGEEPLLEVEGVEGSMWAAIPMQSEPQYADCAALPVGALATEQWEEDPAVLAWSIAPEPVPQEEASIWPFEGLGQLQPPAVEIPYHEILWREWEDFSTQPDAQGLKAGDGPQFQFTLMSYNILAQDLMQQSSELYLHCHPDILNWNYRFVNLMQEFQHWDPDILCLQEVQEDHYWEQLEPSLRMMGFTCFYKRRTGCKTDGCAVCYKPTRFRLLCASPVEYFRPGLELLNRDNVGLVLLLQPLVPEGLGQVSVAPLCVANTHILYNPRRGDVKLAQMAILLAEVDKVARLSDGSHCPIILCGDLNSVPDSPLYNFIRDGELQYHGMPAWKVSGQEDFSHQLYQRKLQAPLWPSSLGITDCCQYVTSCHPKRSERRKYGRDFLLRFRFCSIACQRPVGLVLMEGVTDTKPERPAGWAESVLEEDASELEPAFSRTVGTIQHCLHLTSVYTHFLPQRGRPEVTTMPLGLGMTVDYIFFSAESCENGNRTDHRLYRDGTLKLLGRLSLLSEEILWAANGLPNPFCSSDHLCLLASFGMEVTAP
UniProt Q9UKU0, sequence (Q9UKU0 whole entry, looked up): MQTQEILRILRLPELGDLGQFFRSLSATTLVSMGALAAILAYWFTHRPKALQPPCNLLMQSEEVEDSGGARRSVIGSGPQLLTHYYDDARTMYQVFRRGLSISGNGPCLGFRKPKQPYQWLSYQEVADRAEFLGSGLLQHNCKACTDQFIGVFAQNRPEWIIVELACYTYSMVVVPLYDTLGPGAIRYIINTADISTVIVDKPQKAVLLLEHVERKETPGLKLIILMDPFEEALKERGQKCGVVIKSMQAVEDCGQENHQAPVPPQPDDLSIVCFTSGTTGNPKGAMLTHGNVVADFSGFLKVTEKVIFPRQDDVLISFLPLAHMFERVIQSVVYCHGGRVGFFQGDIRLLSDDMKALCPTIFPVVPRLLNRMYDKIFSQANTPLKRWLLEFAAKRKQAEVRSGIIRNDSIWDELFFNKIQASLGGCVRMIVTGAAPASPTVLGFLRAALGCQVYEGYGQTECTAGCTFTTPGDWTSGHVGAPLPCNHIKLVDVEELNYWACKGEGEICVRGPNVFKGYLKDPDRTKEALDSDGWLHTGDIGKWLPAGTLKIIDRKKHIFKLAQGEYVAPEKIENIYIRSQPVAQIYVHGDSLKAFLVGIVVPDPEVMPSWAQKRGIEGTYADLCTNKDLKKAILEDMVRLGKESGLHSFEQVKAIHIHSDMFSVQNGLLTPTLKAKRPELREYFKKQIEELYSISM
UniProt P35611, sequence (P35611 whole entry, looked up): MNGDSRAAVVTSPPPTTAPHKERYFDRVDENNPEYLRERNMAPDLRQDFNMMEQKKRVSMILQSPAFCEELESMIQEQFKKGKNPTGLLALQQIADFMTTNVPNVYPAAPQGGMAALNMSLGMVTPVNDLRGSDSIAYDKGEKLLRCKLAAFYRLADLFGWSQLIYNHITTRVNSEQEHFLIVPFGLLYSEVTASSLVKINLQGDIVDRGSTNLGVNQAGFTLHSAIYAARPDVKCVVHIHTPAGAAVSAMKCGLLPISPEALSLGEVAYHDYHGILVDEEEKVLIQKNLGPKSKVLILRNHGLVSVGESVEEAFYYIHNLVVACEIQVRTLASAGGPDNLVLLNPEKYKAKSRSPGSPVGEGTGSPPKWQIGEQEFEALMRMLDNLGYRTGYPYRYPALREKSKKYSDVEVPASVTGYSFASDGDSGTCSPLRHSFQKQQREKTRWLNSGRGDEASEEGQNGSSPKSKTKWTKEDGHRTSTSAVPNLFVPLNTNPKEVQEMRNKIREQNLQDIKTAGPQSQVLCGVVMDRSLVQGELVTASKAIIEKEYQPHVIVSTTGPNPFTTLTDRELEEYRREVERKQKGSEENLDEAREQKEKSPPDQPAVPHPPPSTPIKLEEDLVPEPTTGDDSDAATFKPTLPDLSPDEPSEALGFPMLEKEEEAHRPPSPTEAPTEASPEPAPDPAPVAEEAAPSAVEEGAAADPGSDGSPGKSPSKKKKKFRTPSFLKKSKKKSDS
UniProt Q562R1, sequence (Q562R1 whole entry, looked up): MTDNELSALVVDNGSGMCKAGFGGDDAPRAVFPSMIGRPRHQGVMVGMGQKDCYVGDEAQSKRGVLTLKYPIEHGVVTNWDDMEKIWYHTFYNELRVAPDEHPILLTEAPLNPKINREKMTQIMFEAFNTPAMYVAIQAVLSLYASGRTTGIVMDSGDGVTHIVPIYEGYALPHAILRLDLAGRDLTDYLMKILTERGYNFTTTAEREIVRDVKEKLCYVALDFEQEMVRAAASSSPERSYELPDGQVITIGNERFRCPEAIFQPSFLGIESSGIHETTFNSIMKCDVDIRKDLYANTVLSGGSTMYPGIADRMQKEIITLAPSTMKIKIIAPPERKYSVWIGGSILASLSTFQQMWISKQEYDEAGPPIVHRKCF
UniProt P42331, sequence (P42331 whole entry, looked up): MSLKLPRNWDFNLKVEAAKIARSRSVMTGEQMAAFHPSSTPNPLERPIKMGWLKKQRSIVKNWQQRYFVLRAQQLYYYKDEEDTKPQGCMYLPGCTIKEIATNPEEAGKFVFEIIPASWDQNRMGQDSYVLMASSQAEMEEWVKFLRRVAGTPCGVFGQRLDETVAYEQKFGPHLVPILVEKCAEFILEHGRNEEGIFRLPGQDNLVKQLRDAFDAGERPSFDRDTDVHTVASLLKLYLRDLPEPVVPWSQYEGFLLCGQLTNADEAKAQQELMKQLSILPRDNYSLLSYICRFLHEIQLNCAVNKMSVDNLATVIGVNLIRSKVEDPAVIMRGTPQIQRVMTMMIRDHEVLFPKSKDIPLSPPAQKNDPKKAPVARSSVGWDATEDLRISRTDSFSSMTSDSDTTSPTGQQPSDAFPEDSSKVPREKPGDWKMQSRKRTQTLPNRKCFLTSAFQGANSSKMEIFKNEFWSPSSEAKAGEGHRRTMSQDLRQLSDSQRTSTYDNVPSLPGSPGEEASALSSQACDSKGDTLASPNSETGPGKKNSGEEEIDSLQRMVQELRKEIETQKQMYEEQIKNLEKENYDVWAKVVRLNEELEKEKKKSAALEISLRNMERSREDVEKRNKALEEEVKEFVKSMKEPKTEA

| Target | log2 fold change (ibrutinib) | log2 fold change [1] | log2 fold change [2] | log2 fold change [3] | log2 fold change [4] | log2 fold change [5] | log2 fold change (ralimetinib) | log2 fold change [6] | log2 fold change (IRAK-1-4 Inhibitor I) | log2 fold change (pinometostat) |
| --- | --- | --- | --- | --- | --- | --- | --- | --- | --- | --- |
| ATF1 (UniProt P18846) | -0.02 | -0.02 | -0.07 | 0.081 | -0.04 | -0.127 | – | – | – | – |
| ACTBL2 (UniProt Q562R1) | 0 | -0.156 | 0.132 | 0.372 | 0.406 | – | 0.351 | 0.195 | – | – |
| BRMS1 (UniProt Q9HCU9) | – | 0.055 | -0.002 | – | – | -0.014 | – | – | – | – |
| APAF1 (UniProt O14727) | – | -0.153 | -0.08 | -0.156 | 0.047 | – | -0.07 | 0.135 | 0.001 | 0.066 |
| BAIAP2 isoform 4 (UniProt Q9UQB8) | – | – | – | – | – | 0.053 | – | – | – | – |
| ARRDC1 (UniProt Q8N5I2) | 0.062 | – | 0.102 | -0.07 | -0.075 | 0.045 | 0.076 | 0.094 | – | – |
| ACVR1 (UniProt Q04771) | – | 0.873 (active) | -0.158 | 0.06 | – | 0.127 | – | – | – | – |
| ADD1 isoform 4 (UniProt P35611) | 0.029 | – | -0.117 | – | – | – | – | – | -0.21 | 0.122 |
| AIF1 (UniProt P55008) | 0.012 | 0.028 | 0.035 | -0.033 | – | – | -0.112 | 0.07 | – | – |
| BTBD6 (UniProt Q96KE9) | 0.136 | 0.145 | -0.008 | 0.296 | 0.068 | 0.005 | 0.201 | 0.025 | – | – |
| ADD3 isoform 2 (UniProt Q9UEY8) | – | -0.433 | 0.005 | – | – | -0.063 | -0.015 | 0.009 | 0.008 | 0.108 |
| ACTR3B (UniProt Q9P1U1) | – | – | – | 0.181 | -0.015 | -0.016 | -0.071 | 0.056 | -0.04 | -0.081 |
| BRAF (UniProt P15056) | 0.002 | – | – | -0.044 | 0.003 | 0.056 | 0.019 | -0.031 | -0.025 | 0.047 |
| AKNA (UniProt Q7Z591) | – | – | – | -0.659 (active) | – | – | – | – | – | – |
| ARFIP1 isoform 2 (UniProt P53367) | -0.055 | – | -0.186 | -0.048 | 0.029 | – | – | – | -0.051 | 0.043 |
| BRD2 isoform 2 (UniProt P25440) | -0.164 | -0.63 | – | 0.042 | – | -0.117 | – | – | 0.091 | 0.038 |
| ADD2 isoform 9 (UniProt P35612) | -0.098 | – | – | – | – | – | 0.145 | -0.103 | – | – |

| Target | log2 fold change (ibrutinib) | log2 fold change [1] | log2 fold change [2] | log2 fold change [3] | log2 fold change [4] | log2 fold change [5] | log2 fold change (ralimetinib) | log2 fold change [6] | log2 fold change (IRAK-1-4 Inhibitor I) | log2 fold change (pinometostat) |
| --- | --- | --- | --- | --- | --- | --- | --- | --- | --- | --- |
| ARHGAP25 isoform 4 (UniProt P42331) | -0.064 | -0.16 | -0.465 | -0.961 (active) | -0.418 | 0.066 | – | – | – | – |
| AUNIP isoform 2 (UniProt Q9H7T9) | – | -0.219 | – | -0.134 | – | -0.141 | – | – | – | – |
| BRD4 (UniProt O60885) | -0.018 | -0.254 | -0.011 | 0.094 | 0.047 | 0.101 | -0.174 | -0.035 | – | – |
| AP2S1 (UniProt M0QZ21) | – | – | – | – | – | 0.139 | – | – | – | – |
| ATP6V0A1 (UniProt Q93050) | 0.047 | – | – | – | – | – | – | – | – | – |
| ADPRH (UniProt P54922) | 0.001 | – | -0.084 | 0.107 | -0.032 | 0.037 | -0.003 | -0.033 | 0.056 | 0.021 |
| ASS1 (UniProt P00966) | 0.05 | -0.155 | -0.064 | -0.122 | -0.071 | -0.021 | -0.022 | 0.006 | – | – |
| ARMC8 isoform 6 (UniProt Q8IUR7) | 0.016 | 0.038 | – | 0.053 | -0.024 | – | – | – | – | – |
| BSCL2 isoform 4 (UniProt Q96G97) | 0.069 | -0.109 | 0.003 | -0.219 | -0.122 | 0.023 | – | – | – | – |
| ARL4A (UniProt P40617) | 0.143 | -0.295 | – | – | – | – | – | – | – | – |
| ARHGAP4 isoform 2 (UniProt P98171) | 0.026 | -0.051 | – | -0.067 | -0.179 | 0.062 | 0.161 | -0.005 | – | – |
| ACSL6 isoform 1 (UniProt Q9UKU0) | 0.043 | – | 0.222 | -0.21 | -0.109 | 0.012 | -0.001 | 0.027 | – | – |
| ALDH2 isoform 2 (UniProt P05091) | -0.1 | -0.133 | 0.029 | – | – | 0.087 | -0.18 | 0.063 | – | – |
| ANGEL1 (UniProt Q9UNK9) | 0.062 | – | – | – | – | 0.074 | 0.332 | 0.207 | -0.042 | -0.019 |
| ALDH9A1 (UniProt P49189) | -0.008 | -0.024 | 0 | -0.27 | -0.056 | -0.035 | -0.077 | 0.185 | – | – |
| BRAF, A0A2R8Y8E0 | – | 0.156 | – | -0.188 | 0.149 | 0.078 | 0.059 | 0.067 | 0.055 | -0.04 |
